KB-3-1 cytotox – kills parental KB-3-1 adenocarcinoma cells. KB-3-1 viability, CellTiter-Glo ATP luminescence, 72 h. Potency, µM (doses to about 46.1 µM), actives largely listed as cytotoxic. 400,000 compounds, 1.4% hits. AID 1347075; further: on the % scale 0 is the no-effect control and ±100 the full control effect; nearly all actives have a fitted effect of over 60% in size
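72 h, 37 °C compound treatment of KB-3-1 parental cells; CellTiter-Glo added, 10 min, luminescence read. Data corrected against DMSO-only plates and normalized before curve fitting.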
SW480 rereplic – DNA re-replication induction in SW480 cells. Potency, µM (series often up to 46.1 µM), for the others: top-dose re-replication activation, actives largely listed as activators. SW480 DNA re-replication, Hoechst DNA content imaging, 48 h. AID 624297. 340,000 compounds, 1.8% hits; further: % of control where 0% means no effect; nearly all actives have a fitted effect of over 55% in size
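Cells (250 per well) received 23 nL compound or DMSO by pin tool and were kept 48 hr at 37 C, 5% CO2. Nuclei were then stained with Hoechst for 40 min and scanned for DNA content.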
ELG1 DNA repair – blocks ELG1-dependent DNA repair in HEK293T cells; HEK293T ELG1-luciferase reporter, luminescence, 16 h; DNA damage induced by 5-fluorouridine; Potency, µM (top dose mostly 46.1 µM), without a hit: top-dose activity change, negative = inhibition, hits mostly inhibitors; 330,000 compounds, 2.3% hits; further: on the % scale 0 is the no-effect control and ±100 the full control effect; nearly all actives have a fitted effect of over 55% in size
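5-Fluorouridine DNA damage + compound/DMSO, 2,000 cells/well, 16 h, 37 °C/5% CO2. ONE-Glo, 30 min RT, luminescence. Readout = decrease in reporter signal.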
MCF10A rereplic – induces DNA re-replication in MCF 10a normal breast cells | MCF 10A DNA re-replication, Hoechst nuclear intensity, 48 h | Potency, µM (titrated, usually from 46.1 µM), for the others: at the highest dose activity, positive = re-replication, actives largely listed as activators | 350,000 compounds, 2.9% hits | AID 624296; further: % of control where 0% means no effect; nearly all actives have a fitted effect of over 50% in size
KB-V1 cytotox – kills drug-selected multidrug resistant KB-V1 cells. KB-V1 MDR cells viability, CellTiter-Glo, 72 h. Potency, µM (highest dose often 46.1 µM), most hits filed as cytotoxic. 400,000 compounds, 3.4% hits. AID 1347076; further: on the % scale 0 is the no-effect control and ±100 the full control effect; nearly all actives have a fitted effect of over 60% in size
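Cytotoxicity via CellTiter-Glo luminescence after 72 h compound exposure at 37 degrees C. Cells: drug-selected KB-V1 line, DMEM phenol-red free plus 10% FBS. Compounds tested at multiple concentrations; normalized data fitted to concentration-effect curves.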
Starred values were filed as active, the others as inactive; i = inactive; ? = inconclusive; · = no result given. Hits are enriched below; roughly 8.2% of the tested compounds scored in any of these assays. The call rests on the fitted dose curve; in most records, active means well fitted curve in the direction sought with a large enough effect; inconclusive means small, poorly fitted or top-dose-only effect, or another doubt; inactive means no such curve, though single readings can be large; an effect the other way counts as inactive or inconclusive. Potency means the concentration at half of the fitted maximal effect.

SMILES	KB-3-1 cytotox	SW480 rereplic	ELG1 DNA repair	MCF10A rereplic	KB-V1 cytotox
CCCc1cc(-c2[nH]ncc2-c2ccc(C(=O)OCC)o2)c(O)cc1O	i	12.3%	?	4.0%	?
CCc1ccc(Nc2nnc(SCC(=O)Nc3cccnc3Cl)s2)cc1	i	6.0%	-21.4%	1.1%	16.4µM*
O=C(Nc1ccccc1)N1CCn2c(nc3ccccc32)C1	i	-0.2%	?	15.1%	23.1µM*
COCCCNC(=O)C1CCC(CNS(=O)(=O)c2ccc3c(c2)CC(C)N3C(=O)C2CC2)CC1 (centres undefined)	i	6.7%	1.0%	6.3%	i
CCOc1ccccc1NC(=O)C(=O)c1cc(C)n(-c2cccc(C)c2C)c1C	i	·	·	·	i
COc1ccc(NC(=O)c2ccc(C)cc2)c[n+]1[O-]	i	0.7%	23.1%	-18.6%	i
OCCNc1nc(Nc2ccc(O)cc2)nc2ccccc12	i	10.6%	-1.9%	4.9%	i
COCCCn1c(=N)c(C(=O)NCC2CCCO2)cc2c(=O)n3cccc(C)c3nc21 (centres undefined)	?	6.51µM*	?	13µM*	?
COc1ccc(NC(=O)CN(C)CC(=O)NC2CCCCC2C)cc1 (centres undefined)	i	1.2%	11.5%	6.2%	18.4µM*
COc1ccc(/C=N/NC(=O)C[n+]2ccccc2)c(OC)c1OC	i	0.0%	-2.2%	2.5%	i
Cc1onc(-c2ccccc2Cl)c1C(=O)OCC(=O)N1CCN(c2ccccc2)CC1	i	-4.0%	-3.4%	?	8.2µM*
Cc1cc(C)nc(NC(=O)c2c(-c3ccccc3Cl)noc2C)c1	i	?	?	?	7.31µM*
CN(C)S(=O)(=O)c1ccc(C(=O)Nc2cc(S(=O)(=O)Nc3ccccc3Cl)ccc2N2CCCCC2)cc1	i	?	?	-0.5%	?
CCNc1ccc(/C=C2\C=Cc3ccccc32)cc1	i	·	·	·	i
CCCN(C(=O)CSc1nnc(-c2ccoc2C)n1N)C1CCS(=O)(=O)C1 (centres undefined)	i	-1.8%	0.651µM*	-1.6%	i
CCOC(=O)C1CCCN(C(=O)c2cc3c(-c4cccc(OC)c4)nn(C)c3s2)C1 (centres undefined)	?	?	11.6µM*	6.51µM*	6.51µM*
Cc1cc(C)c2c(c1)/C(=N/NS(=O)(=O)c1ccc(Br)cc1)CCC2	i	2.7%	29.1%	7.08µM*	?
COc1ccccc1NC(=O)Cn1nc(C(F)(F)F)c2c1CCCC2	i	0.9%	-2.0%	1.9%	20.6µM*
COc1ccc(CC(=O)Nc2ccc3nc(Nc4ccc(OC)cc4)cc(C)c3c2)cc1	?	·	·	·	i
Cc1ccc(CNC(=O)c2cc(C)nc3c2c(C)nn3-c2ccc(C)cc2)cc1	i	·	·	·	i
CC(=O)C(=Cc1ccccc1)c1ccccc1	i	·	·	·	?
O=C(Nc1c(-c2ccc(F)cc2)nc2ccccn12)c1ccccc1F	i	·	·	·	i
O=C(CCNC(=O)c1ccccc1)Nc1ccc(Cl)c(S(=O)(=O)N2CCCCC2)c1	i	6.8%	16.4µM*	9.8%	i
C/C(=N\NC(=O)COc1ccc(C)cc1Br)c1cc([N+](=O)[O-])cs1	20.6µM*	9.2µM*	?	8.2µM*	?
Cc1ccc(NC(=O)CN2c3cccc4cccc(c34)S2(=O)=O)cc1S(=O)(=O)N1CCOCC1	?	?	?	4.4%	3.66µM*
SMILES	KB-3-1 cytotox	SW480 rereplic	ELG1 DNA repair	MCF10A rereplic	KB-V1 cytotox
Cc1ccc(OCC(=O)NCC(=O)OCc2cc(=O)n3nc(C)sc3n2)cc1	i	·	·	·	?
Cc1ccc(NC(=O)COC(=O)c2ccccc2OCC(=O)N(C)C)cc1	?	·	·	·	i
N#Cc1c(-n2ncnc2-c2cccc(Cl)c2)sc2c1CCCCC2	i	·	·	·	i
CCCCOc1ccc(C(=O)C(CN2CCOCC2)c2ccccc2)cc1 (centres undefined)	?	14.6µM*	?	?	?
O=C(NCc1ccncc1)[C@@H]1CCCN1C(=O)[C@H]1CCCN1C(=O)c1ccccc1	i	·	·	·	i
O=C(CCn1c(=S)oc2ccccc21)N1CCCCC1	i	7.7%	29.3%	0.0%	i
CCc1cccc(OCC(=O)Nc2ccc(C)c(S(=O)(=O)N3CCCCCC3)c2)c1	i	-265.8%	0.0%	-27.2%	i
N/C(=N/O)c1ccccc1N1CCC(Cc2ccccc2)CC1	?	21.4%	14.6µM*	4.2%	i
C[C@]12CCC(=O)C=C1[C@@H]1C[C@H]1[C@H]1[C@@H]3[C@@H]4C[C@H]4[C@@]4(CCC(=O)O4)[C@@]3(C)CC[C@@H]12	·	-3.4%	·	-2.5%	·
Cc1[nH]n(-c2nc(-c3cccc([N+](=O)[O-])c3)cs2)c(=O)c1C	i	-2.7%	?	14.1%	16.4µM*
COc1cc(Cl)c(C)cc1NC(=O)CN1CCN(C(=O)C2CC2)CC1	i	?	-19.5%	-12.7%	20.6µM*
Cc1ccc2cc(CCNC(=O)c3cccc([N+](=O)[O-])c3)c(=O)[nH]c2c1C	i	-0.4%	18.4µM*	-3.5%	?
COc1ccc(CN2CCN(S(=O)(=O)c3ccc(F)cc3)CC2)cc1OC	i	-4.6%	13µM*	0.9%	i
CC[N+]1(C)CCC(O)(c2ccc(OC)cc2)C(C(=O)c2ccc(OC)cc2)C1 (centres undefined)	?	2.91µM*	·	4.61µM*	?
CC1=NN(c2nc(N)nc(/C(C#N)=C/c3ccc([N+](=O)[O-])o3)n2)C(C)(C)C1	?	8.2µM*	·	3.26µM*	?
O=C(NC1CCCCCC1)c1c(O)nc2sccn2c1=O	?	6.4%	22.9%	-3.2%	14.6µM*
COc1ccc(N(CC(=O)NCCc2ccccc2)S(=O)(=O)c2ccc(OC)c(OC)c2)cc1	i	·	·	·	i
COc1ccc2c(=O)c3c(=O)n(Cc4ccco4)c(-c4cc(OC)c(OC)c(OC)c4)nc3oc2c1	i	-10.1%	13µM*	?	i
N#Cc1c(Nc2ccccc2Cl)s[nH]c1=O	i	?	?	?	?
CN(C)S(=O)(=O)c1ccc(NC(=S)NC(=O)C2CCC2)cc1	i	-8.1%	-7.3%	14.2%	i
CCOC(=O)Cc1csc(NC(=O)Nc2ccc(OC(F)(F)F)cc2)n1	?	-0.1%	2.06µM*	5.4%	?
CN(Cc1c(F)cccc1Cl)C(=O)c1cccc(S(=O)(=O)N2CCN(Cc3ccccc3)CC2)c1	i	7.5%	·	6.0%	i
CC1CCCC(C)N1C(=O)CSc1nnc(COc2cccc3cccnc23)o1 (centres undefined)	i	4.11µM*	29.6%	?	?
CCOc1ccccc1-n1nnnc1SCC(=O)NC(=O)NCc1ccco1	i	-2.2%	25.9µM*	2.0%	i

Source: PubChem BioAssay
